Test results published in PubChem BioAssay (NCATS).
Records with an inconclusive call do not appear. Entries that show only a call come without a potency. Activity calls are given as the source filed them. The call rests on the fitted dose curve; in most records, active means well fitted curve in the direction sought with a large enough effect; inconclusive means small, poorly fitted or top-dose-only effect, or another doubt; inactive means no such curve, though single readings can be large; an effect the other way counts as inactive or inconclusive.

Key:
[1] = NCATS anti-infectives library activity on HEK293 viability as a counter-qHTS vs the C. elegans viability qHTS (AID 1745854)
Outline: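 CellTiter-Glo luminescence, read on a CCD imager, scored viability of HEK293 cells after 24 hr compound exposure at 37C. Library tested in several concentrations, 1:5 steps, up to 41.7 uM; digitonin served as control.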

[2] = molecular target: Glutathione peroxidase 1 (Homo sapiens) (UniProt P07203); assay: Primary qHTS Assay for Inhibitors of Recombinant Selenoprotein Glutathione Peroxidase 1 (GPX1) (AID 1845191); further: nearly all actives have a fitted effect of over 65% in size
Outline: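 NADPH consumption tracked by fluorescence at 340/450 nm between t=0 and t=15 min, room temperature. Final mix: 10 nM GPX1, 100 nM glutathione reductase, 1 mM GSH, 0.5 mM NADPH, 0.5 mM cumene hydroperoxide, 0.01% BSA; 30 min compound–enzyme preincubation.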

[3] = molecular target: Phospholipid hydroperoxide glutathione peroxidase GPX4 (Homo sapiens) (UniProt P36969); assay: Primary qHTS Assay for Inhibitors of Recombinant Selenoprotein Glutathione Peroxidase 4 (GPX4) (AID 1845192); further: nearly all actives have a fitted effect of over 65% in size
Outline: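 NADPH consumption followed by fluorescence at 340/450 nm, t=0 and after 15 min at room temperature. Reaction started with cumene hydroperoxide (0.5 mM final) after 30 min compound–GPX4 preincubation; final 200 nM GPX4, 100 nM GR, 1 mM GSH, 0.5 mM NADPH.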

[4] = Quantitative High-Throughput drug screen in 47 multiple myeloma cell lines against the NCATS MIPE library collection: FR4_PLB cell viability assay (AID 1918924; further: nearly all actives have a fitted effect of over 35% in size; further: potency means the concentration at half of the fitted maximal effect)
Outline: (§1)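 Approved and investigational drugs from MIPE 4.0 were added by pin tool to 500 cells per well. After 48 hours at 37C, ATP-based CellTiter-Glo luminescence indicated remaining viability.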

[5] = Quantitative High-Throughput drug screen in 47 multiple myeloma cell lines against the NCATS MIPE library collection: Delta47_JCRB cell viability assay (AID 1918925; further: potency means the concentration at half of the fitted maximal effect; nearly all actives have a fitted effect of over 45% in size)
Outline: (§2)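 Luminescent ATP measurement with CellTiter-Glo gives viability, scaled between DMSO-only wells (100%) and media-only wells (0%). Cells, 500 per well, faced library compounds for 48 hours at 37C.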

[6] = Quantitative High-Throughput drug screen in 47 multiple myeloma cell lines against the NCATS MIPE library collection: EJM_DSMZ cell viability assay (AID 1918926; further: nearly all actives have a fitted effect of over 30% in size; further: potency means the concentration at half of the fitted maximal effect)
Outline: as §2

[7] = Quantitative High-Throughput drug screen in 47 multiple myeloma cell lines against the NCATS MIPE library collection: ARP1_JJKsccF8 cell viability assay (AID 1918928; further: nearly all actives have a fitted effect of over 40% in size; further: potency means the concentration at half of the fitted maximal effect)
Outline: (§3)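 Cell viability inhibition in this qHTS is measured via ATP content (CellTiter-Glo) after 48 h drug exposure at 37 °C. Wells hold 500 cells; DMSO-treated wells define 100% and medium-only wells 0%.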

[8] = Quantitative High-Throughput drug screen in 47 multiple myeloma cell lines against the NCATS MIPE library collection: ARD_JJKsccE7 cell viability assay (AID 1918929; further: potency means the concentration at half of the fitted maximal effect)
Outline: as §2

[9] = Quantitative High-Throughput drug screen in 47 multiple myeloma cell lines against the NCATS MIPE library collection: Karpas620_DSMZ cell viability assay (AID 1918959); further: nearly all actives have a fitted effect of over 30% in size; further: potency means the concentration at half of the fitted maximal effect
Outline: as §1

[10] = Quantitative High-Throughput drug screen in 47 multiple myeloma cell lines against the NCATS MIPE library collection: KMM1_JCRB cell viability assay (AID 1918960); further: nearly all actives have a fitted effect of over 30% in size; further: potency means the concentration at half of the fitted maximal effect
Outline: as §3

[11] = molecular target: Luciferin 4-monooxygenase (Photinus pyralis) (UniProt P08659); assay: Primary firefly luciferase (FLuc) qHTS assay for identification of artifact compounds. (AID 1845220); further: nearly all actives have a fitted effect of over 60% in size
Outline: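 FLuc 10 nM; luciferin 10 uM; ATP 10 uM; Tris-acetate pH 7.6, Mg-acetate 10 mM; 15 min RT preincubation; 5 min reaction; luminescence.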

[12] = Primary fluorescence-based thiol-reactive (MSTI) qHTS assay for identification of artifact compounds. (AID 1845221); further: nearly all actives have a fitted effect of over 65% in size; further: potency means the concentration at half of the fitted maximal effect
Outline: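 Reactivity toward the thiol probe MSTI (4 uM) is scored by fluorescence at Ex/Em 525/598 nm after 1 h at room temperature. Acetyl-MSTI and MSTI define the activity scale.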

[13] = test system: Nanoluciferase (engineered Oplophorus gracilirostris luciferase); assay: Primary Nanoluciferase (NLuc) qHTS assay for identification of artifact compounds. (AID 1845222);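 further: NLuc secreted into diluted conditioned medium of S16 cells; series mostly up to about 54 µM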
Outline: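 NLuc from S16 cell medium (1:55) plus test compounds, 15 min, room temperature. Luminescence after Nano-Glo (1:100) addition, 5 min.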

[14] = Primary redox qHTS assay for identification of artifact compounds. (AID 1845223)
Outline: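 Redox-cycling detection via DTT (250 uM final) oxidation coupled to Amplex Red (25 uM)/HRP (250 mU/mL) in HBSS. 15 min preincubation plus 30 min after DTT, room temperature. Ex/Em 525/598 nm; 4-parameter Hill fit against DMSO and 10 uM DA3003.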

[15] = Quantitative High-Throughput drug screen in 47 multiple myeloma cell lines against the NCATS MIPE library collection: AMO1_DSMZ cell viability assay (AID 1918927; further: nearly all actives have a fitted effect of over 30% in size; further: potency means the concentration at half of the fitted maximal effect)
Outline: as §2

Phospholipid hydroperoxide glutathione peroxidase GPX4 (Homo sapiens), sequence (P36969 whole entry, looked up): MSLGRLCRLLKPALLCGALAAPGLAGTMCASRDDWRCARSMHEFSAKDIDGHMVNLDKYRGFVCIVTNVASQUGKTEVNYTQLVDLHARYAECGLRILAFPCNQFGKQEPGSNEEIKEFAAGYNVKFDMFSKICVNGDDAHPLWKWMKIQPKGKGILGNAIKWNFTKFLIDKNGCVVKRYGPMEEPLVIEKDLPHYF
Glutathione peroxidase 1 (Homo sapiens), sequence (P07203 whole entry, looked up): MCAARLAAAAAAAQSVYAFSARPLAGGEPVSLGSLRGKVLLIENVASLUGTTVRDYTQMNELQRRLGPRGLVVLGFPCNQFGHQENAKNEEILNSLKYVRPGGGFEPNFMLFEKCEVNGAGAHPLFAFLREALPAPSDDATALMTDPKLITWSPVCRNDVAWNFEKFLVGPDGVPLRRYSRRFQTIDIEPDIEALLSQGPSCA

Compound	Potency [1]	Potency [2]	Potency [3]	Potency [4]	Potency [5]	Potency [6]	Potency [7]	Potency [8]	Potency [9]	Potency [10]	Potency [11]	Potency [12]	Potency [13]	Potency [14]	Potency [15]
CC(C)[C@H](C(=O)Nc1ccc(C(=O)NO)cc1)c1ccccc1	inactive	inactive	inactive	372 nM (active)	372 nM (active)	1870 nM (active)	132 nM (active)	418 nM (active)	1050 nM (active)	662 nM (active)	–	–	–	–	–
O=C(Nc1ncc(-c2cc(C(F)F)nn2-c2c(Cl)cccc2Cl)s1)C1CC1	–	inactive	inactive	235 nM (active)	332 nM (active)	209 nM (active)	418 nM (active)	296 nM (active)	–	264 nM (active)	inactive	inactive	inactive	inactive	235 nM (active)
CC(C)c1cc(C(=O)N2Cc3ccc(CN4CCN(C)CC4)cc3C2)c(O)cc1O	–	inactive	inactive	296 nM (active)	296 nM (active)	1480 nM (active)	209 nM (active)	93.5 nM (active)	166 nM (active)	105 nM (active)	inactive	inactive	inactive	inactive	132 nM (active)
Cn1cc(-c2[nH]c3cc(NC(=O)[C@H](N)C4CCCCC4)cc4c3c2C=NNC4=O)cn1	–	inactive	inactive	296 nM (active)	935 nM (active)	–	7430 nM (active)	4690 nM (active)	–	526 nM (active)	inactive	21200 nM (active)	inactive	inactive	2960 nM (active)
CC(C)c1nn(-c2c(Cl)cccc2Cl)c2nc(Cc3ccc(OCCO)cc3)[nH]c(=O)c12	–	inactive	inactive	105 nM (active)	166 nM (active)	132 nM (active)	118 nM (active)	inactive	inactive	inactive	inactive	inactive	inactive	inactive	inactive
O=C(CCCCCCNC(=O)c1cnc(N(c2ccccc2)c2ccccc2)nc1)NO	inactive	inactive	inactive	–	3320 nM (active)	13200 nM (active)	2960 nM (active)	4690 nM (active)	5900 nM (active)	4180 nM (active)	inactive	inactive	–	–	4690 nM (active)
CC(C)c1noc(N2CCC(COc3ccc(-c4ccc(S(C)(=O)=O)cc4)nc3)CC2)n1	–	inactive	inactive	6620 nM (active)	–	–	–	–	–	–	inactive	inactive	inactive	inactive	inactive
CC[C@@H]1C(=O)N(C)c2cnc(Nc3ccc(C(=O)NC4CCC(N5CCN(CC6CC6)CC5)CC4)cc3OC)nc2N1C(C)C (stereo partly drawn)	–	inactive	inactive	59 nM (active)	1480 nM (active)	743 nM (active)	132 nM (active)	–	–	52.6 nM (active)	inactive	inactive	inactive	inactive	118 nM (active)
CN1CCN(Cc2ccc(NC(=O)Nc3ccc(Oc4cc(NC(=O)C5CC5)ncn4)cc3)cc2C(F)(F)F)CC1	–	inactive	inactive	–	148 nM (active)	332 nM (active)	372 nM (active)	inactive	inactive	inactive	inactive	inactive	inactive	inactive	inactive
Cc1nc(N)ncc1-c1nc(N2CCOCC2)c2sc(C(C)(C)O)cc2n1	–	inactive	inactive	8330 nM (active)	235 nM (active)	1480 nM (active)	105 nM (active)	33.2 nM (active)	–	332 nM (active)	inactive	inactive	inactive	inactive	–
COc1cc(-c2nn(C3CCC(N4CCN(C(C)=O)CC4)CC3)c3ncnc(N)c23)ccc1NC(=O)c1cc2ccccc2n1C (stereo not drawn)	–	inactive	inactive	5260 nM (active)	–	–	–	372 nM (active)	–	372 nM (active)	inactive	inactive	inactive	inactive	590 nM (active)
Cn1c(=O)n(-c2ccc(C(C)(C)C#N)cc2)c2c3cc(-c4cnc5ccccc5c4)ccc3ncc21	–	inactive	inactive	9.3 nM (active)	–	833 nM (active)	18.7 nM (active)	–	–	–	inactive	inactive	inactive	inactive	–
COc1cc2nccc(Oc3ccc(NC(=O)C4(C(=O)Nc5ccc(F)cc5)CC4)cc3)c2cc1OC	–	inactive	inactive	–	18700 nM (active)	2960 nM (active)	16600 nM (active)	2960 nM (active)	–	2960 nM (active)	inactive	inactive	inactive	inactive	1870 nM (active)
CCc1cc2c(cc1N1CCC(N3CCOCC3)CC1)C(C)(C)c1[nH]c3cc(C#N)ccc3c1C2=O	–	inactive	inactive	–	–	–	–	–	–	–	inactive	inactive	inactive	inactive	–
Nc1ccn([C@@H]2CS[C@H](CO)O2)c(=O)n1	inactive	inactive	inactive	inactive	42900 nM (active)	inactive	inactive	inactive	inactive	inactive	–	–	–	–	inactive
